# Results: PubChem BioAssay AID1671188 (National Center for Advancing Translational Sciences (NCATS), 2021)
# Several values for one entry are separate records, joined by “and”; a condition that tells them apart may be missing. Equal values may be shown once. The campaign covered roughly 100,000 compounds. About 250 (0.25%) were called active. Another 7% or so got no clear call; they are omitted. This is one part of a sample in which actives are shown more often than they occur. Calls follow the shape of the dose curve; as a rule, active = well fitted inhibition curve with a large enough effect; inconclusive = small, poorly fitted or top-dose-only effect; inactive = flat fitted curve, though single readings scatter. Some structures have more than one record in an assay (separate samples or runs), and their calls can disagree.
# Molecular target: Alanine aminotransferase 2 (Homo sapiens) (UniProt Q8TD30)
# Sequence (Q8TD30 whole entry, looked up): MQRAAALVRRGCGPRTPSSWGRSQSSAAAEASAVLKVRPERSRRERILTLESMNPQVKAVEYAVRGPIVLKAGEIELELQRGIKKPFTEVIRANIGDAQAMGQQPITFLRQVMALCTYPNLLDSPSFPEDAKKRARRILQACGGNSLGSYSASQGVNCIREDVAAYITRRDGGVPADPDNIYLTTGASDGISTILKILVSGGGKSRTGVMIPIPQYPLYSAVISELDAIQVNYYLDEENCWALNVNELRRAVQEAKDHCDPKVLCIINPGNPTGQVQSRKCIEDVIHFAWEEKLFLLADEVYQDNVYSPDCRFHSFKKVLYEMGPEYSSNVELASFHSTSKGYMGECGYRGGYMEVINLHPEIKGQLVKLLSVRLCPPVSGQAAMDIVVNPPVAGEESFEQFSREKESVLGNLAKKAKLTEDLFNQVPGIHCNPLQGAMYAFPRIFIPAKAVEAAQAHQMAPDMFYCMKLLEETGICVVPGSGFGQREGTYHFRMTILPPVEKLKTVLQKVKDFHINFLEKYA
# Assay: Primary qHTS assay for inhibitors of Glutamate pyruvate transaminase 2 (GPT2); also: nearly all actives have a fitted effect of over 60% in size
# Settings: Recombinant GPT2, coupled pyruvate oxidase/HRP Amplex Red fluorescence; series mostly up to 57.7 µM; activity change, negative = inhibition: at the top concentration
# Procedure: Assay Provider: Zhenghe John Wang Ph.D.
# Case Western Reserve University, Cleveland OH
# Glutamate pyruvate transaminase 2 (GPT2) catalyzes the reversible transamination of glutamate and pyruvate to provide a-ketoglutarate and alanine. We have optimized an assay for GPT2 enzymatic activity that couples pyruvate formation to detection of fluorescence using an established pyruvate oxidase/horseradish peroxidase / Amplex Red system.
# Screening conditions were 250uM a-KG, 2mM L-alanine, and 10ng/uL GPT2 in […] of solution; 10uL of Amplex reaction mix (outlined below) were added so that final concentrations of Amplex reagents in 50uL were 0.2mM ThPP, 0.2U/mL PO and HRP, and 50uM Amplex.
# NOTE: The volume of GPT2 in the system depends on the activity of it. The activity is different every batch. You need to test the activity before the assay. For full plate assay with automation, plate 20uL of GPT2 buffer to pin into, then add 10uL of GPT2 dilution followed immediately by 10uL of substrate dilution. 2 Columns of the plate were devoted to GPT2 buffer ([…] PH7.5, 0.0001% Tween) + 50uM AOA (known GPT2 inhibitor) to serve as a positive control. Complete the assay as normal. Amplex-red buffer: […] PH7.5, 1 mM EDTA, 1 mM MgCl2.
# 1. Combine a-KG and L-alanine at desired concentrations and incubate for at least 10 minutes at 37C. Stocks of L-alanine and a-KG are diluted in distilled water. However, the stocks were diluted in GPT2 buffer for the assay.
# 2. Prepare GPT2 dilution at the desired concentration in GPT2 buffer.
# 3. Plate 40uL of GPT2 dilution with 40uL of substrate dilution and let incubate for 30 minutes at room temperature.
# 4. Add 20uL of Amplex reaction mix prepared as follows: 1.5uL 200U/mL Horseradish Peroxidase, 200mM Thiamine Pyrophosphate, 200U/mL Pyruvate Oxidase; 7.5uL 10mM Amplex Red; 288uL Amplex Buffer.
# 5. Incubate for 30 minutes at room temperature in the dark, then image using AM_Amplex_Fluorescence on plate reader nearest the window.
# % is scaled to controls: 0 for no effect and ±100 for the full control effect; potency is read from the fitted curve at half-maximal effect.
SMILES,"activity change, negative = inhibition",outcome,Potency
COc1cccc(N2C(=O)NC(=NC3CCCCC3)C23CCN(CC2CCCCC2)CC3)c1,-2.84% (inactive),,
CCC(C)Oc1ccccc1CN1CCC(CO)(CN2CCCC2)CC1 (centres undefined),-20.3% (inactive),,
Cc1noc(C)c1CCCNC(=O)c1ccc(N(C)C2CCOC2)nc1 (centres undefined),,inactive,
Cc1ccccc1CN1CCc2ncc(C(=O)NCCOc3ccccc3)n2CC1,,inactive [at 88.5 µM],
c1ccc2c(CN3CCC[C@H]3c3nc(-c4ccnc(N5CCOCC5)c4)no3)c[nH]c2c1,1.43% [at 88.5 µM] (inactive),,
O=C(NCCn1ccc2ccc(Cl)cc21)C1CC(=O)N(c2n[nH]c3ccccc23)C1 (centres undefined),,inactive,
Cc1cc(Nc2cc(N3CCN(C)CC3)nc(Sc3ccc(NC(=O)C4CC4)cc3)n2)n[nH]1,,,inactive and 27.3 µM (active)
O=C(NCCCc1ccccc1)c1n[nH]c2c1CN(C(=O)C1CC1)CC2,3.69% (inactive),,
CN1CCN(C(=O)c2ccc3oc(-c4ccncc4Cl)nc3c2)CC1,0.757% (inactive),,
Cc1nc(-c2c3n(c(=O)n(Cc4ccc(F)c(F)c4)c2=O)CCCC3)no1,-0.648% (inactive),,
Cc1nc(C)c(C(=O)N2CCc3nnc([C@@H]4C[C@@H](O)CN4C(C)C)n3CC2)s1,-2.49% (inactive),,
COc1ccc(-n2cccn2)c(CN2CCC3(CCNC(=O)CC3)CC2)c1,,inactive,
CC[C@H]1CN(C(=O)NC(C)C)CC[C@H]1CC(=O)Nc1ccccc1,,inactive [at 88.5 µM],
COCCN1C[C@H]2CN(C(=O)c3ccc(C(F)(F)F)cc3)CCN2C1=O,3.47% [at 88.5 µM] (inactive),,
CC(NC(=O)c1ccc(C(C)(C)C)cc1)C(=O)N1CCN(c2ccccn2)CC1 (centres undefined),,inactive,
Cc1ccc(S(=O)(=O)CCNC(=O)c2cc3n(n2)CCCNC3)cc1,,inactive,
CCC(=O)Nc1cc(C(=O)NCc2ccc(N3CCOCC3)cc2)c2ccc(C)nc2c1,,inactive,
O=C1C[C@H]2CC[C@@H](CN1)N2C(=O)c1csc2nc(-c3ccccc3Cl)cn12,,inactive,
CC(=O)c1ccc(NC(=O)O[C@@H]2CO[C@H]3[C@@H]2OC[C@@H]3Nc2nccc(-c3ccco3)n2)cc1,-11.1% (inactive),,
CN(C)CCNC(=O)c1cccnc1OC1CCNCC1,,inactive,
COc1cccc(CN2C(=O)OC3(CCN(C(=O)C4CCC(OC)CC4)CC3)C2(C)c2cccnc2)c1 (centres undefined),,inactive,
CCc1cccc2c(C(CC(=O)NCC(C)C)c3cccc(OC)c3)c[nH]c12 (centres undefined),,inactive,
Cc1ccccc1CN1CCCn2nc(C)c(-c3cccnc3N3CCOCC3)c21,,inactive,
COC(=O)[C@@H]1CN(C(=O)c2cccnc2)CCN1C(C)=O,,inactive,
O=C(NCc1ccc(Cl)nc1)c1c[nH]c2cccnc12,4.28% [at 88.5 µM] (inactive),,

SMILES,"activity change, negative = inhibition",outcome,Potency
CCC(=O)Nc1cc(-c2ccccn2)nn1-c1ccccc1,,inactive [at 88.5 µM],
O=C(c1ccccc1Cl)N1CCC2(CC1)NC(=O)N(c1cccc(Cl)c1)N2,-13.9% (inactive),,
O=C1NC2(Cc3ccccc31)CN(Cc1ccc(F)cc1)C2,,inactive [at 88.5 µM],
O=C(C1CC=CCC1)N1CC(c2noc(C3CCCN3CC3CC3)n2)C1 (centres undefined),,inactive,
CN(Cc1ccsc1)Cc1nc(C(c2ccccc2)c2ccccc2)no1,,inactive,
Cc1ccc(C(=O)N2CCCC(c3nc(-c4ccccc4)no3)CCNC(=O)CC2)cn1 (centres undefined),-3.36% (inactive),,
NC1(C(=O)NCCC2CCCN(Cc3ccc4occc4c3)C2)CC1 (centres undefined),,inactive,
Fc1cccc(C2CCCCCN2Cc2cn(-c3ccccc3)nn2)c1 (centres undefined),-3.5% [at 11.5 µM] (inactive),,
CC(C)c1ccc(CN2CCC3(CC2)COCCN3C(=O)c2ccc3[nH]ncc3c2)cc1,-10.3% [at 88.5 µM] (inactive),,
O=C(Cc1ccc(F)cc1)N1CCC(C(=O)N2CCC(c3nc4ncccc4[nH]3)CC2)C1 (centres undefined),,inactive,
CCCNC(=O)N1CCn2nnc(CCC(=O)N3CCOCC3)c2C1,,inactive,
O=C1CC(c2noc(-c3cc(Cl)ccc3F)n2)CN1c1ccc(F)cc1 (centres undefined),,inactive,
COc1ccc(CC(=O)NC2CCN(Cc3ccc(-c4ccccc4OC)cc3)C2)cc1 (centres undefined),-5.21% (inactive),,
COCCN1C(=O)CCC2(C(=O)NCc3cn[nH]c3C)CCCC=C12 (centres undefined),-8.64% (inactive),,
CN(CC1CCOCC1)C(=O)c1ccccc1,,inactive,
COCCN1C(=O)N(CCc2ccccc2)C(=O)C12CCN(C/C=C/c1ccccc1)CC2,,inactive,
O=[S+]([O-])(c1cccs1)N1CCN(c2nccc(Nc3ccccc3F)n2)CC1,4.45% (inactive),,
O=C(Nc1cccc(F)c1)N1CCC2(CC1)SCC(=O)N2Cc1ccco1,2.45% (inactive),,
Cc1cccc(-c2cccc(CN3CCC(NC(=O)Cc4ccc(F)cc4)CC3)c2)c1,-5.21% (inactive),,
COc1ccc(CC(=O)N2CCN(C(=O)c3nc4cccnc4n(Cc4ccc(OC)cc4)c3=O)CC2)cc1,,inactive,
O=C1COCC2(CN(c3ccc(C(F)(F)F)cn3)C2)CN1c1cccnc1,-31.6% [at 88.5 µM] (inactive),,
O=S(=O)(Cc1ccccc1)N1CC(c2nc(-c3ccncc3)no2)C1,2.41% (inactive),,
Cc1ccc(C(=O)Nc2ccc(C(O)[C@H]3COCC(=O)N3Cc3ccccc3F)cc2)cc1 (some centres undefined),3.69% (inactive),,
Cc1ccc2c(C)c(C(=O)N3CCCC3c3nc(C(C)C)no3)oc2c1C (centres undefined),,inactive,
